# Measurements from the supplement of paper PMC6555819.
# System: RXRa DBDmut IVT, anti-RXR (DBD mutation: RXRa K156A/R161A, NR concentration 90 nM)
# Test: PBM binding z-score (relative to random genomic background probes); higher = stronger binding; sequences stand for … in GC…GCGATTGACAGCGTAGAATGAAGG
# In short: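 For binding z-scores, the reference was random background probes on custom Agilent 4×180K protein-binding microarrays. These arrays were incubated 1 h with ligand-free nuclear receptor dimers in PBS pH 7.4, 2% milk, 0.02% Triton X-100, 1 mM DTT, 0.2 mg/mL BSA and 0.4 mg/ml salmon testes DNA. Fluorescence was scanned after antibody detection of each partner (one per run) and regression-normalized.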
row,Sequence,PBM binding z-score
1,AGAATGAGGTTATACGTAGATCATGGAAGAAAGT,1.74
2,ACTCGGAGGACAAAGGTCCGAGCTACGCCAGTGA,0.364
3,TGAATGAGGTTGTAAGATCAGGGAACGTTGCAAA,-0.583
4,TCTTGTAGATCAACAGGAGGTTTAGAAAGATCGA,0.348
5,CAAACTAGTTCACGAAAGGTCAAAGTCGAATGAC,3.07
6,GCTCGGAGAACAAGGTCAGAGCTTTGTCCGTAGA,0.418
7,TTACCAAGCTGAAGGTCGTTGATCCCTCTGTAGA,-0.269
8,ACTAGTTGGTCAGCTGAGGTCACACATAATTCGG,1.13
9,TCTAGCAGGCCAGAGGGTCTCTCAAGAGGTACGG,-0.155
10,AGAACGAAGGCACGCTGAGTTGATAGCAGAGTAG,-0.345
11,ACTATTAGTTGACTTAGGGCAACCTATACGACGC,0.811
12,GGAACGAGGGCATACGAGTTGATAGCATGGCGAT,2.41
13,AGAATGAGGTTACCAAAGATCAGGCAAACGCTTG,1.16
14,GGAGCGAGGGCAAAGTTGATAGCATCTGTCGACG,2.06
15,TTACCAAGGTGAGCTGAGGTCGTTGGTCCAACTC,-0.219
16,TCTTGTAGATCAGCAGGTTAAGAATGCTGGCCAA,0.415
17,CCGACTTGGGCAAGGTTACCATAACGCACAGCCA,0.164
18,CTCGAAAGGTCGCTTGAGGTGAGTATACGGATAA,1.89
19,TCTTGTAAATCAAGCAGGTTAAGAAAGCCTGAGT,0.73
20,TCTCGGAGGACACGAAGGTGAGAGCTTTCCAGAG,0.225
21,CCTACAGGGCCAAAAAGGTCATTGATGCCGATAA,1.26
22,AGAATGAGGTTATACGTAGAGCAGGGAAGAAAGT,1.58
